eIF4H inh: inhibitors of RNA binding by human eIF4H; Q15056; eIF4H fluorescence polarization binding assay; inhibition, % at 35 µM; 290,000 compounds, 0.94% hits; AID 2012;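 further: calls also rest on retests at 20 µM and on dose response follow-up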
MLLE-PAM2 inh: inhibitors of microRNA-mediated deadenylation, human PABP1 MLLE binding | P11940 | GST-MLLE / FITC-PAM2 fluorescence polarization | inhibition, % at 20 µM | 360,000 compounds, 0.36% hits | AID 588489; in the data active means inhibition above about 35%, passing the limit was not always enough;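 further: plate controls were DMSO wells with GST-MLLE for no effect and wells lacking GST-MLLE protein for full effect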
eIF4E 4G PPI: blocks eIF4E binding to eIF4G. 220,000 compounds, 0.37% hits. inhibition, % at 21.7 µM. AID 782. P63073+Q04637. TR-FRET eIF4E-eIF4GI(517-606) binding, 2 h;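 active means inhibition above about 30%, limit read from the data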;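 further: 0% = full FRET control wells and 100% = background wells lacking eIF4GI fragment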
PERK inh: human PERK inhibition, primary cell-based screen | Q9NZJ5 | inhibition, % at 5.6 µM | CHO PERK-DD fusion, SEAP luminescence translation reporter | 220,000 compounds, 0.17% hits;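 active means inhibition above the mean inhibition of all tested compounds plus 3 SD, set separately per screening campaign, cut at about 2.9% in these data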;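 further: PERK kinase domain activated by AP20187 dimerizer at 100 nM; 0% = DMSO with dimerizer and 100% = rapamycin at 8.4 µM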
PABP FP inh: blocks human PABP binding to poly(A) RNA; P11940; fluorescence polarization; calls only at 35 µM; 290,000 compounds, 1% hits; AID 2014;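 further: calls also rest on retests at 20 µM and on dose response follow-up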
The depositor's hits bear a star; i = inactive; ? = inconclusive; . = no result given; + = active, no number. Only some compounds are listed: those with a hit (about 1.6% of all), similar ones and a draw of the others. Unless noted, how the calls were made is not given here.

SMILES	eIF4H inh	MLLE-PAM2 inh	eIF4E 4G PPI	PERK inh	PABP FP inh
COc1cccc(C(CNC(=O)c2ccc(Cl)c(S(=O)(=O)N3CCCC3)c2)N(C)C)c1 (centres undefined)	.	-1.1	.	.	.
O=C(NCCCN1CCOCC1)c1cc(S(=O)(=O)N2CCOCC2)ccc1Cl	.	-2.9	.	.	.
O=C(O)C1Nc2c(C(F)(F)F)ccc(Cl)c2C2C=CCC12 (centres undefined)	42.2	10.5	.	.	i
CCCNC(=O)c1ccc(C)c(NC(=O)C2=C(C)OCCS2)c1	-0.8	13.4	.	.	i
Oc1ccc(O)c(Cc2nc3ccccc3s2)c1	82.4*	-4.0	-2.4	0.2	+
CCOc1ccccc1NC(=O)CSc1nc(=O)n(CCCN2CCOCC2)c2c1CCCC2	.	8.9	.	.	.
CCCCc1c(O)c2ccccc2n(CCCC)c1=O	6.9	8.4	-4.6	0.9	i
CN(C(=O)COC(=O)CSc1cc(Cl)ccc1Cl)c1c(N)n(Cc2ccccc2)c(=O)[nH]c1=O	.	-28.2	.	.	.
COc1ccc(-c2nc(N3CCN(C)CC3)sc2-c2ccc(OC)cc2)cc1	-6.0	14.5	.	.	i
COc1ccnc(CN(C)C(=O)C2CCC(=O)N(CCN(C)C)C2)c1 (centres undefined)	54.0*	-7.7	.	.	i
CN1c2ccccc2C(O)=C(C(=S)Nc2ccc(F)c(Cl)c2)S1(=O)=O	-13.8	47.7*	.	0.2	i
Cc1ccnc(NS(=O)(=O)c2cc(C(F)(F)F)ccc2Cl)c1	1.3	.	0.2	3.4*	i
O=C(NC(=S)Nc1ccc(S(=O)(=O)Nc2nccs2)cc1)c1cccnc1	9.7	40.8*	-0.8	0.0	i
CC(C)(C)NC(=S)N/N=C\c1ccc(-c2ccc([N+](=O)[O-])cc2)o1	-3.3	-93.5	-5.5	1.0	i
O=C1CC(c2ccccc2)Cc2nc(N3CCc4ccccc4C3)ncc21 (centres undefined)	-10.2	56.0*	10.3	0.1	i
CCOc1cc(C(N)=O)cc(OCC)c1OCC	-9.0	-2.3	1.8	1.0	i
O=C1c2cccc(OCC(=O)N3N=C(c4cccs4)CC3c3ccc(F)cc3)c2CCN1Cc1cccnc1 (centres undefined)	-4.0	-8.0	-1.6	-0.9	i
COC(=O)c1sc(NC(=O)c2ccco2)nc1C	-1.1	-1.4	2.9	1.3	i
Cc1ccc(C(=O)Nc2nnc(CC(=O)N/N=C/c3ccc(O)c(O)c3)s2)cc1	.	-29.6	.	.	.
CNC(=S)N/N=C/c1ccc(-c2ccc(C(=O)O)cc2)o1	53.5*	9.2	-1.8	2.5	+
O=C(O)c1ccc2c(c1)NC(=O)C(N1CCCC1)S2 (centres undefined)	49.3	54.8*	0.9	-0.4	i
COc1ccccc1C(CC(=O)O)NS(=O)(=O)c1ccc2c(c1)N(C(C)=O)CC(C)O2 (centres undefined)	-10.6	9.4	.	.	i
COc1cc(O)cc2cc3c(c(O)c12)C(=O)CC(C)(O)O3 (centres undefined)	71.9*	45.4*	70.8*	.	+
Nc1nnc(CC(=O)N/N=C/c2ccc(-c3cccc(C(=O)O)c3)o2)s1	76.0*	0.4	-4.0	1.6	i
COc1ccc(CCn2c(=N)c(S(=O)(=O)c3ccc(C)cc3)cc3c(=O)n4ccccc4nc32)cc1	?	79.3	.	.	+
SMILES	eIF4H inh	MLLE-PAM2 inh	eIF4E 4G PPI	PERK inh	PABP FP inh
Oc1c(C=NCc2ccccc2)sc2ccccc12	1.9	41.9*	-2.6	0.0	i
O=C(CSc1n[nH]c(-c2ccccc2)n1)NC(=O)NCc1ccco1	46.6*	-18.0	0.2	0.4	i
CC(=O)c1cccc(NC(=S)NC(=O)c2ccccc2Br)c1	-8.1	35.6*	-3.5	-0.3	i
COc1ccc(/C=C/c2ccc3ccccc3[n+]2C)cc1OC	-9.8	-149.0	.	.	i
C/C(=N\O)c1cc(Cl)ccc1O	-1.7	2.6	91.6*	1.9	i
CCOc1ccc(NC(=O)c2cc3ccccc3cc2OC)cc1	-7.1	-6.9	.	.	i
Cc1c(N)cc(N)cc1C(=O)O	82.7*	0.3	-0.8	0.8	+
O=C(O)c1ccc(-n2cccc2/C=N\NC(=O)c2cc3cc(Br)ccc3o2)cc1	86.3*	-6.8	28.6	-0.7	+
CC1=C(C(=O)OCCOC(C)C)C(c2cc3c(cc2Br)OCO3)C2=C(CCCC2=O)N1 (centres undefined)	10.2	67.4*	0.1	-0.6	i
COc1ccc(NC(=O)/C(C#N)=C/c2ccc(-c3ccccc3C(=O)O)o2)cc1	6.3	3.9	.	.	i
CC(C)CC(=O)NS(=O)(=O)c1ccc(NS(C)(=O)=O)cc1	-4.9	-1.6	-0.1	0.2	i
Cc1coc2c1C(=O)C(=O)c1c-2ccc2c1CCCC2(C)C	64.1*	10.7	2.9	1.0	+
COc1ccc(-c2noc(CSc3nc(-c4ccccc4)cc(=O)[nH]3)n2)cc1	-8.5	-112.3	-55.1	1.6	i
O=C(CSc1ncccn1)NC(=O)NCc1ccco1	33.5	-109.4	-3.3	0.7	i
O=C(O)CC1=C(Nc2ccccc2)C(=O)N(c2ccccc2)C1c1ccc(Br)cc1 (centres undefined)	-3.5	-8.9	-0.9	0.3	i
Oc1cccc(C=NCc2ccccc2)c1O	90.3*	-1.5	1.6	0.7	+
Clc1cccc(C2Nc3cccc4cccc(c34)N2)c1Cl	102.8*	9.7	.	.	+
COCCSc1ccccc1C(=O)N1CCCC(C)C1 (centres undefined)	-5.5	4.5	0.6	1.8	i
CCCN1C(=O)SC(CC(=O)Nc2ccc(C)cc2)C1=O (centres undefined)	-3.7	45.2*	-1.0	0.1	i
CCN(CC(=O)NCc1cccs1)S(=O)(=O)c1cccc(Br)c1	.	14.2	.	.	.
CCOc1ccc(-c2ccc(/C=C3/C(=N)N4C(C)=CSC4=NC3=O)o2)c([N+](=O)[O-])c1	79.6*	-9.7	14.0	-0.1	+
Cc1cc(C)c(CN2CCN(C(=O)CC[C@H]3O[C@@H](n4ccc(=O)[nH]c4=O)[C@H](O)[C@@H]3O)CC2)c(C)c1	.	-0.4	.	.	.
CN1C(=O)c2ccc(N(C)C)cc2C1=O	24.7	0.0	6.3	0.1	i
O=C(c1ccc(=O)[nH]n1)N1CCN(S(=O)(=O)c2ccc(C(F)(F)F)cc2)CC1	.	-2.4	.	.	.
Cc1cc(C)c2c(CN3CCCC3)cc(=O)oc2c1	.	-1.8	.	.	.
N=C1S/C(=C\c2ccco2)C(=O)N1c1ccc2c(c1)OCO2	91.0	-11.3	13.3	0.9	+
COc1ccc(S(=O)(=O)N2CCC(C(=O)N[C@@H](C)C(=O)NCc3ccccc3OC)CC2)cc1	-4.9	5.8	.	.	i
COc1ccc2[nH]c3c(=O)n(CCCCC(=O)N4CCC(C(N)=O)CC4)c(=S)[nH]c3c2c1	-1.6	51.1*	-2.3	0.0	i
CCOC(=O)N1CCN(CCC(=O)c2ccc(OC)cc2)CC1	-6.7	13.6	0.1	1.0	i
